For some assays here: Measured potencies and affinities stand elsewhere.

These results are taken from ChEMBL document CHEMBL3988442, “University of Dundee, Small-Polar-MMV Screening Library” (2021).

Design in all cases: scale not given: direction of the effect not stated beside the values
Assay [1] deals with Protein translocase subunit SecA (Escherichia coli (strain K12)) (UniProt P10408). The experiment in a line: Assay to Identify E. coli SecA ATPase Inhibitors. The format is functional. The following applies: 30 µM.
For assay [2], the target named is T1, Ubiquitin-activating enzyme e1, putative (Leishmania donovani (strain BPK282A1)) (UniProt E9BSI1).
T1 sequence (whole entry): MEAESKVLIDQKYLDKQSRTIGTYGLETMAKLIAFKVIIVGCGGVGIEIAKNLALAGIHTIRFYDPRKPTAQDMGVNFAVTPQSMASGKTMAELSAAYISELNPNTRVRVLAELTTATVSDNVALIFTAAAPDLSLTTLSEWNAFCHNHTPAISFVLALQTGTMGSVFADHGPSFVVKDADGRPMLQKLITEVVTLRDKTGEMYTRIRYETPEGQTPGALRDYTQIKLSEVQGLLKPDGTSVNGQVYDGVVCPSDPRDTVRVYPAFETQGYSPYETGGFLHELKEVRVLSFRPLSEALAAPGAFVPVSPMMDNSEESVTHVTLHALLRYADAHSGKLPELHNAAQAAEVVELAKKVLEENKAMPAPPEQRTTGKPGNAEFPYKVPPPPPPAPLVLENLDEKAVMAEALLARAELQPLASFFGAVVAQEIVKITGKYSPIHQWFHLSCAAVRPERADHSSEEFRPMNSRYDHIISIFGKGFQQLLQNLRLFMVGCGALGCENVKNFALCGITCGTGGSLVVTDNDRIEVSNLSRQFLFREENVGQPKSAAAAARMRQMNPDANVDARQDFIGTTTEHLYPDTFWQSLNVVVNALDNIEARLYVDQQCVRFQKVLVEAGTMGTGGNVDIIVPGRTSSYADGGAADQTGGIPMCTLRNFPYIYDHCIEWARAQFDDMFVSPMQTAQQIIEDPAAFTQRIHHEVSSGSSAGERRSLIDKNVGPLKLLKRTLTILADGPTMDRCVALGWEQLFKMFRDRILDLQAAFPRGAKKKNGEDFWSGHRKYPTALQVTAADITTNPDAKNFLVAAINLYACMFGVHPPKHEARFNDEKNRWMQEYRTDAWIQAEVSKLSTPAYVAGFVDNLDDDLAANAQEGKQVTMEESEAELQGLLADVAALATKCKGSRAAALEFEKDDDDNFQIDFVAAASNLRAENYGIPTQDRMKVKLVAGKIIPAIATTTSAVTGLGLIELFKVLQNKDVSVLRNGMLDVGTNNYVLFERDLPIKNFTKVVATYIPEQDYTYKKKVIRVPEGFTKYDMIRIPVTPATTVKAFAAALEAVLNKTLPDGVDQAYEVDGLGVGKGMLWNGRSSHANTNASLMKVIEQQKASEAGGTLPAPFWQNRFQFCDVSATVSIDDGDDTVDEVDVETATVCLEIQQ
Put plainly: Leishmania donovani Ubiquitin Activating Enzyme (LdE1). The format is functional. Particulars: 30 µM.

The target of assay [3] is AMP-activated protein kinase, AMPK (Homo sapiens) (UniProt P54646+O43741+P54619+Q9UGJ0+Q9Y478+Q13131+Q9UGI9). The experiment in a line: AMP-dependent Kinase enzyme assay. An in vitro enzyme assay that detects ADP turnover that is directly proportional to AMPK activity. This uses naive AMPK that is activated during the assay with MK-8722. The format is functional. Particulars: 30 µM.

Assay [4] has as its target Sialic acid-binding Ig-like lectin 9 (Homo sapiens) (UniProt Q9Y336). Put plainly: Hs-Siglec9 ALPHAscreen SOP 20170721. The following applies: 10 µM. (Alpha assays give light when donor and acceptor beads are brought close together.)
The subject of the next assay is Trypanosoma cruzi. The experiment in a line: Trypanosoma cruzi phosphomannomutase and mannose-1-phosphate guanylyltransferase assay. Particulars: 10 µM. The format is functional.
Assay [5] concerns the target T2, Arginase-2, mitochondrial (Homo sapiens) (UniProt P78540).
T2 sequence (whole entry): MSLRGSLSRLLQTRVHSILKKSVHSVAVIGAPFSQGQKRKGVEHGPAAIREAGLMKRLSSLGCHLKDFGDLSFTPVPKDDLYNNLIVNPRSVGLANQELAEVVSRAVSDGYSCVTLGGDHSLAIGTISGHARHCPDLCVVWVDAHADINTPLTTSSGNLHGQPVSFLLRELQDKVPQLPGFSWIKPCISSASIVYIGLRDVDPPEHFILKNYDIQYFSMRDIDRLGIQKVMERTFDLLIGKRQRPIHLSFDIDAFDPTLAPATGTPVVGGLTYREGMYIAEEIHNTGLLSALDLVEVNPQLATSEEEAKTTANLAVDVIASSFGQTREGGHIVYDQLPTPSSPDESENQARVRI
Put plainly: in vitro enzyme assay to detect the production of urea directly proportional to the activity of Arginase II. Note: in the data most compounds retested in dose-response had high values. The class given is functional. The following applies: 33.3 µM.

Assay [6] deals with T3, Proteasome subunit beta (Trypanosoma cruzi) (UniProt O96673).
T3 sequence (whole entry): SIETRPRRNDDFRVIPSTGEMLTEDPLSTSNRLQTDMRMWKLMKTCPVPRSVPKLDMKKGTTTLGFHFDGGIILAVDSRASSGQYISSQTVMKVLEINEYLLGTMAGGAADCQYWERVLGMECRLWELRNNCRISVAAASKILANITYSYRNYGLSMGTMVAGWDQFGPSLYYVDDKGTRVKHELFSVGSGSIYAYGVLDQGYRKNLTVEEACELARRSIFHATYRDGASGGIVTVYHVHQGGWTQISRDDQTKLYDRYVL
The experiment in a line: Trypanosoma cruzi proteasome chymotrypsin-like activity (TcProtChymo) assay. Note: in the data most compounds retested in dose-response had high values. The format is functional. The following applies: 9.37 µM.

The species named for a further assay is Homo sapiens. Put plainly: To identify inhibition of the IFN signalling (Jak-Stat) pathway via expression of an eGFP reporter gene under the control of an IFN-stimulated response element (ISRE) containing MxA promoter. The class given is functional. Particulars: 30 µM. (A reporter such as luciferase makes a cellular process visible.)
Assay [7] has as its target T4, Tyrosyl-tRNA synthetase, putative (Trypanosoma cruzi (strain CL Brener)) (UniProt Q4DSP6).
T4 sequence (whole entry): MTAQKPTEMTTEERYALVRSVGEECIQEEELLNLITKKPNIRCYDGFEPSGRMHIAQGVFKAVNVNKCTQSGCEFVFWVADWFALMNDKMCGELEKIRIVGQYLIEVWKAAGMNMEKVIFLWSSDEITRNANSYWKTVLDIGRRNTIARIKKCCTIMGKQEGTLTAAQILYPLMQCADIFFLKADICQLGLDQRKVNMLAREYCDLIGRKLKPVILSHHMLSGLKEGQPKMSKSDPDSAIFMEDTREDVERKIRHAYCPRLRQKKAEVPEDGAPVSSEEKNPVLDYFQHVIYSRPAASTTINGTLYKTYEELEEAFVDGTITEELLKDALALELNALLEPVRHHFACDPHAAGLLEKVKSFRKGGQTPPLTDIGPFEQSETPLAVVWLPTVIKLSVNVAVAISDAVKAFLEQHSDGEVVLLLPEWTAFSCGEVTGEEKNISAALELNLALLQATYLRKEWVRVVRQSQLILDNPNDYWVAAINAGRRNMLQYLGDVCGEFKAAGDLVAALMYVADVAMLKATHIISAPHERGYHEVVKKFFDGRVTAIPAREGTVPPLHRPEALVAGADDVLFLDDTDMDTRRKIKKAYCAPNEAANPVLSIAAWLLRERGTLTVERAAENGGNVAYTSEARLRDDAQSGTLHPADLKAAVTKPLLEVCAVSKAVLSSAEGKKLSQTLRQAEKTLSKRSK
Put plainly: Trypanosoma cruzi tyrosyl tRNA synthetase (TcYRS) _High Tyrosine SOP. Note: in the data most compounds retested in dose-response had high values. The class given is functional. Particulars: 30 µM.

Assay [8] addresses T4, Tyrosyl-tRNA synthetase, putative (Trypanosoma cruzi (strain CL Brener)). The experiment in a line: Trypanosoma cruzi tyrosyl tRNA synthetase (TcYRS) SOP. The class given is functional. The following applies: 30 µM.
Assay [9] has as its target Chromo domain-containing protein 1 (Saccharomyces cerevisiae (strain ATCC 204508 / S288c) (Baker's yeast)) (UniProt P32657). Put plainly: ScCHD-1 Enzyme Inhibition Assay. Note: in the data most compounds retested in dose-response had high values. The class given is functional. The following applies: 30 µM.

Chain of Protein translocase subunit SecA (Escherichia coli (strain K12)) (P10408 whole entry): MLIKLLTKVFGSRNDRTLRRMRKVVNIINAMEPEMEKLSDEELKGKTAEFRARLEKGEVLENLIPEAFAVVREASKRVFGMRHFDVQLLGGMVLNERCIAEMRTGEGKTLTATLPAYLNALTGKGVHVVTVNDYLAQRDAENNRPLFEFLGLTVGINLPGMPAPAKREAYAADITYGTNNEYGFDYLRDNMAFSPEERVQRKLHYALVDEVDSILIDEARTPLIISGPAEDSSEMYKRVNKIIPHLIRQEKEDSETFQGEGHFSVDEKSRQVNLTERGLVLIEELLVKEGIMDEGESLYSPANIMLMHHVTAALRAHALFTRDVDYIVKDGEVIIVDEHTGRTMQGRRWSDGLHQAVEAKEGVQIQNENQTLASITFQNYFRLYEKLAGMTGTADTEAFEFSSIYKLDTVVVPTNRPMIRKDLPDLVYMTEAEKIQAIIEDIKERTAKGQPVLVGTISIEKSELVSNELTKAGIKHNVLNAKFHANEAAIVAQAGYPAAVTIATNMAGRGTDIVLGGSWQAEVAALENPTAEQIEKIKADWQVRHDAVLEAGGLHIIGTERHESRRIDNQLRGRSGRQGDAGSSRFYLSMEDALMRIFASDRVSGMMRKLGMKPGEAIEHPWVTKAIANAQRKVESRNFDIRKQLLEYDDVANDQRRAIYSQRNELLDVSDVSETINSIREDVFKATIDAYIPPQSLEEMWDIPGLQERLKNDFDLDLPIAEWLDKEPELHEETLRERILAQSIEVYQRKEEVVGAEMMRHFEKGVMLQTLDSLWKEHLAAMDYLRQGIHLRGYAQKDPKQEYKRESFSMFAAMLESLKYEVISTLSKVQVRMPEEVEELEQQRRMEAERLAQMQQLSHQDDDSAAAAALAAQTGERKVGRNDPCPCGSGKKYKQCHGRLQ
Chain of Sialic acid-binding Ig-like lectin 9 (Homo sapiens) (Q9Y336 whole entry): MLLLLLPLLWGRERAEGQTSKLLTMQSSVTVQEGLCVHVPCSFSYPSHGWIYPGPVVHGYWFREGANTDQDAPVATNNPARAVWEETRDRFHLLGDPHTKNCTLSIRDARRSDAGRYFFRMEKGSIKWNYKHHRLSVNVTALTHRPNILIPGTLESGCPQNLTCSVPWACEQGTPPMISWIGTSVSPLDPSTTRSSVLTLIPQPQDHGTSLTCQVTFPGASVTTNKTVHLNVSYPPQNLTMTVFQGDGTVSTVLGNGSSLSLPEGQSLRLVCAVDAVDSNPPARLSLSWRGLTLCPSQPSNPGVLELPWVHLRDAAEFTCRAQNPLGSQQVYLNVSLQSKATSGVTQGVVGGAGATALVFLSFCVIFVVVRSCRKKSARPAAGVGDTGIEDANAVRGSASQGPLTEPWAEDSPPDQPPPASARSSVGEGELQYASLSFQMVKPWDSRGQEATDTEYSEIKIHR
Chain of Chromo domain-containing protein 1 (Saccharomyces cerevisiae (strain ATCC 204508 / S288c) (Baker's yeast)) (P32657 whole entry, the tested form may be a part): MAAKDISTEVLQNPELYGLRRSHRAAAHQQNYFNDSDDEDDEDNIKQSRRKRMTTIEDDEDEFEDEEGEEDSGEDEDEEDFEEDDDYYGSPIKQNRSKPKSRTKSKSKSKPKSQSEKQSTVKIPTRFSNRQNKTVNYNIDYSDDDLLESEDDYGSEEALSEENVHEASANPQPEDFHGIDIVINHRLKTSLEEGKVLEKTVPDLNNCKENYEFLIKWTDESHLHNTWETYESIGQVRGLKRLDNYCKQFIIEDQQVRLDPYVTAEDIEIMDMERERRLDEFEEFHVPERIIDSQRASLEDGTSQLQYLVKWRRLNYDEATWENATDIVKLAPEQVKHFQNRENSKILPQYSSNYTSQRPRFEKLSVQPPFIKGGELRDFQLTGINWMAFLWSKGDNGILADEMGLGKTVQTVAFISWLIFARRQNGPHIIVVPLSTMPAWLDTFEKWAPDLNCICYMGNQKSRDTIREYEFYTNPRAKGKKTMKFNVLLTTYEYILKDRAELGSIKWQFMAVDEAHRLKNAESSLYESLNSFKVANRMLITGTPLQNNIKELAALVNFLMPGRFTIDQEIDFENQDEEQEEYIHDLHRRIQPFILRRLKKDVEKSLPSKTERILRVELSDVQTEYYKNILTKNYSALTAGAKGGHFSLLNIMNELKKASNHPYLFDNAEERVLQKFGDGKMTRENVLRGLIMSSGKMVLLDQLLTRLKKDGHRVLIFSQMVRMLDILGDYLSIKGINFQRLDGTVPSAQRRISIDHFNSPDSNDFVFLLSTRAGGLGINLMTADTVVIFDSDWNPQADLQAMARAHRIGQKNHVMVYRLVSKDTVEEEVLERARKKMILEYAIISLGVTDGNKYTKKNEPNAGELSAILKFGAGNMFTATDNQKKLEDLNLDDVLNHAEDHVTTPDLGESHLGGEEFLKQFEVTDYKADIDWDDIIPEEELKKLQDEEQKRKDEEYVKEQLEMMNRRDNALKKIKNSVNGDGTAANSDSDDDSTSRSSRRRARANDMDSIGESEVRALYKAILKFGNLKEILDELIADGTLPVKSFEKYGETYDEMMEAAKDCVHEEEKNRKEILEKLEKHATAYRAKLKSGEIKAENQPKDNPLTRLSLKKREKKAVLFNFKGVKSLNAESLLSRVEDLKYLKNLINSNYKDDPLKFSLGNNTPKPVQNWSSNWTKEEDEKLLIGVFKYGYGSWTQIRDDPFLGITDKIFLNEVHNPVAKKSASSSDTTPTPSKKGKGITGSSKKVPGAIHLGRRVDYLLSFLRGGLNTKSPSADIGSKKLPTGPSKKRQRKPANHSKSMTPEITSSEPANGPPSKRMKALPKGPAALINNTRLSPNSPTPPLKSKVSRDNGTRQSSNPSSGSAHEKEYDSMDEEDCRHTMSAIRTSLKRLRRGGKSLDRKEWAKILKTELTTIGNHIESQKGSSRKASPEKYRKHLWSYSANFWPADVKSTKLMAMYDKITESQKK

Consider `Cn1cc(C(=O)NCc2cn3c(n2)CN(Cc2ccccn2)CC3)cn1`, for which the Percent Effect in assay [1] is -7.16%; in assay [2], 2.7%; in assay [3], 4.33%; in assay [4], -3.43%; in the assay with Trypanosoma cruzi, 2.73%; in assay [5], 2.08%. Further, the Percent Effect in assay [6] was -0.254%; in the assay listed under Homo sapiens, -6.36%; in assay [7], 6.93%; in assay [8], 8.54%; in assay [9] it was -1.37%.

With `CCCn1[nH]cc/c1=N\C(=O)CN1CCCC1c1c(C)nn(C)c1C` (stereo not given), the Percent Effect in [1] was -4.29%; in assay [2], 2.7%; in assay [3] it was -27.7%; in assay [4], 15.7%; with Trypanosoma cruzi, 7.45%; in assay [5], 6.81%. Moreover, the Percent Effect was 3.78% in assay [6]; -0.266% in the assay listed under Homo sapiens; 3.45% in assay [7]; 13.6% in [8]; -10.6% in assay [9].

Regarding `CCN(CC)c1ccc(NS(=O)(=O)c2cnn(C)c2)cn1`, the Percent Effect in assay [1] is -1.96%; in assay [2], 16.4%; in assay [3], -5.27%; in assay [4], 6.69%; with Trypanosoma cruzi it was 8.33%; in assay [5], -6.39%. For the same molecule, the Percent Effect in [6] was 8.48%; in the assay listed under Homo sapiens, 0.142%; in assay [7] it was 6.25%; in [8] it was 13.6%; in [9], -5.08%.

For `Cc1cnc2n(c1=O)C(CC(=O)NCc1cc(-c3cccs3)on1)CS2` (stereo not given), the Percent Effect in [1] was -0.436%; in assay [2], 20.8%; in assay [3], 11.4%; in [4], -23.7%; in the assay on Trypanosoma cruzi, 1.28%; in [5], 5.81%. The Percent Effect in assay [6] is 6.79%; in the assay listed under Homo sapiens it was 28.9%; in assay [7] it was 2.12%; in assay [8] it was 16.7%; in assay [9], -11%.

Take `COCC(NC(=O)c1ccc[nH]1)c1cccc(C(F)(F)F)c1` (stereo not given): the Percent Effect is -6.18% in [1]; 2.74% in [2]; -4.37% in [3]; 35.1% in assay [4]; 9.01% in the assay with Trypanosoma cruzi; 32.3% in assay [5]. Besides, the Percent Effect in [6] was 4.79%; in the assay listed under Homo sapiens, 3.46%; in assay [7], 0%; in assay [8] it was 10%; in assay [9] it was -5.6%.

`COc1ccccc1OCC(=O)Nc1ncccc1OC(F)F`: the Percent Effect was -3.34% in assay [1]; 1.39% in assay [2]; -0.812% in [3]; -4.65% in assay [4]; -7.48% in the assay on Trypanosoma cruzi; 4.86% in assay [5]. The Percent Effect in [6] is 13.2%; in the assay filed under Homo sapiens, -3.02%; in assay [7], 1.05%; in assay [8], -5.13%; in [9], -3.95%.

With `CO[C@H]1CN(Cc2cccc(C#N)c2)[C@@H]2COC[C@H]12`, the Percent Effect is -3.41% in assay [1]; 8% in [2]; -0.964% in assay [3]; 2.51% in assay [4]; 0.965% in the assay on Trypanosoma cruzi; -48.9% in [5]. For the same molecule, the Percent Effect in assay [6] was 7.52%; in the assay listed under Homo sapiens it was -21.7%; in assay [7], 5.21%; in assay [8], 22.5%; in assay [9], -5.96%.

With `Cc1c(C(=O)NC(CN2CCCC2=O)c2ccccc2)cnn1C` (stereo not given), the Percent Effect was 0.252% in assay [1]; 10.5% in assay [2]; 1.96% in assay [3]; -5.31% in assay [4]; -4.7% in the assay on Trypanosoma cruzi; 6.9% in assay [5]. In addition, the Percent Effect in assay [6] was 7.69%; in the assay filed under Homo sapiens, 19%; in assay [7], 3.43%; in assay [8], 9.76%; in [9], -6.11%.

Take `O=C1CCC2(CCN(Cc3cc(F)cc(F)c3)CC2)CN1CCO`: the Percent Effect in assay [1] was -6.11%; in assay [2] it was 4.17%; in [3], -0.613%; in assay [4], 0.944%; in the assay with Trypanosoma cruzi, 1.85%; in assay [5], -24.7%. In addition, the Percent Effect in [6] is 9.12%; in the assay filed under Homo sapiens, -8.34%; in assay [7], 3.16%; in [8], 10.3%; in assay [9], -0.52%.

On to `COc1ccccc1CC(=O)NS(=O)(=O)c1ccc(C(N)=O)cc1`, for which the Percent Effect in assay [1] is -0.063%; in [2], 0%; in assay [3] it was 0.334%; in assay [4] it was 0.784%; in the assay on Trypanosoma cruzi, -0.374%; in assay [5] it was 9.25%. For the same molecule, the Percent Effect in [6] is 1.35%; in the assay filed under Homo sapiens, -4.28%; in assay [7], 3.88%; in assay [8], -2.44%; in assay [9], -0.229%.
